Compound activity as filed in PubChem.
KinaseGlo FLuc – counter-screen: inhibitors of Kinase-Glo firefly luciferase. Kinase-Glo luciferase, ATP luminescence, 8 min. 0.28% of 200,000 active. Potency, µM (highest dose often 38.3 µM), for inactives: at the highest dose activity change, negative = inhibition, hits mostly inhibitors; active means well fitted curve in the direction sought with a large enough effect; inconclusive means small, poorly fitted or top-dose-only effect, or another doubt; inactive means no such curve, though single readings can be large; an effect the other way counts as inactive or inconclusive; further: nearly all actives have a fitted effect of over 60% in size
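Compounds were added to a substrate mix at pH 7.2 (50 mM imidazole, 10 uM ATP, within the enzyme's linear range), followed by Kinase-Glo detection reagent; luminescence was measured after 8 minutes at ambient temperature.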
IMPase Li inh – cell-permeable IMPase inhibitors with lithium potentiation; Potency, µM (top dose mostly 59.4 µM), for the others: at the highest dose activity, negative = IMPase inhibition, actives largely listed as inhibitors; 0.35% of 210,000 active; CHO-M1 cells, IP1 TR-FRET (IP-One), carbachol + lithium; active means well fitted curve in the direction sought with a large enough effect; inconclusive means small, poorly fitted or top-dose-only effect, or another doubt; inactive means no such curve, though single readings can be large; an effect the other way counts as inactive or inconclusive;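 further: IP1 builds up when IMPase is blocked and the TR-FRET signal falls; plate controls were basal vehicle for no effect and high inhibitor control for full effect; nearly all actives have a fitted effect of over 50% in size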
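Test compounds were applied to CHO-M1 cells previously cultured for 16–30 h at 2000 per well. A small lithium amount accompanied them; after 30 min at 37C, IP1 was quantified by TR-FRET.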
HPGD block – inhibitors of human 15-hydroxyprostaglandin dehydrogenase (HPGD) | P15428 | purified HPGD, NADH fluorescence kinetic, PGE2 substrate | Potency, µM, for the others: top-dose activity change, negative = inhibition, actives largely listed as inhibitors | 4.3% of 150,000 active | AID 894
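NADH formation kinetics: reaction with 30 uM PGE2 and 1 mM NAD+ (final), 20 nM enzyme, Tris-HCl pH 8 with Tween 20, after 15 min compound preincubation at room temperature. Fluorescence change, last versus first of five reads.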
ALDH1A1 inh – blocks purified human ALDH1A1 activity | Potency, µM (top dose mostly 75.3 µM), for the others: top-dose activity, negative = inhibition, actives largely listed as inhibitors | Purified ALDH1A1, NADH fluorescence, propionaldehyde substrate | 7.3% of 220,000 active;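 further: plate controls were no enzyme wells and a reference inhibitor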
Target sequence (P00352 whole entry, looked up): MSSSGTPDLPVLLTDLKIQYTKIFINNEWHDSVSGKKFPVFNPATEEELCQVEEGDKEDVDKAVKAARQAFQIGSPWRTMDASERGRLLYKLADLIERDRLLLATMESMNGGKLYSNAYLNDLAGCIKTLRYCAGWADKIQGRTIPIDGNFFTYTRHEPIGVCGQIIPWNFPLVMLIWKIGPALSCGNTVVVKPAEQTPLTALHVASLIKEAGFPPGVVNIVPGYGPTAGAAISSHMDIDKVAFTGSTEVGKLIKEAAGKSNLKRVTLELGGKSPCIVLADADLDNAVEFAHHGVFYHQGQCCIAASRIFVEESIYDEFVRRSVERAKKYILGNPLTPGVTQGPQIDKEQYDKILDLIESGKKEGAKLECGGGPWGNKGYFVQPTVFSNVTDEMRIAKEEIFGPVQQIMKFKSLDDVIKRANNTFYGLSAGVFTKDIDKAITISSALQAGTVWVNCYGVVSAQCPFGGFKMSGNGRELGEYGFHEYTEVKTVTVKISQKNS
LMNA splice mod – changes lamin A minigene splicing in HeLa cells; HeLa LMNA splicing GFP/RFP minigene ratio, 48 h; Potency, µM (series often up to 46.1 µM), inactives show top-dose ratio change, negative = inhibition, hits mostly inhibitors; 0.01% of 200,000 active; AID 1487; active means well fitted inhibition curve with a large enough effect in the signal ratio, with a control signal flat, not every such curve was filed as active; inconclusive means small, poorly fitted or top-dose-only effect, or effect the other way, or a change in a side signal; the % refers to the signal ratio
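Read-out is the ratio of GFP to DsRed2 object intensity, acquired by 488 nm laser-scanning cytometry on HeLa lamin A-EGFP minigene reporter cells. Compound incubation 48 hrs at 37 °C in Opti-MEM with 2% FBS; DMSO 0.5% final.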
* = called active by the depositor; ? = inconclusive; nt = not tested or not shown; [ ] = remark or other dose. The list is not random: actives were taken first. Their share in the collection is about 9%. Unless noted, the call rests on the fitted dose curve; in most records, active means well fitted inhibition curve with a large enough effect (not every such curve was filed as active); inconclusive means small, poorly fitted or top-dose-only effect, or another doubt; inactive means no such curve, though single readings can be large or run the other way. Unless noted, on the % scale 0 is the no-effect control and ±100 the full control effect; potency means the concentration at half of the fitted maximal effect.

SMILES | KinaseGlo FLuc | IMPase Li inh | HPGD block | ALDH1A1 inh | LMNA splice mod
CC(=O)OCC1OC(c2ccc3c(c2)OCO3)C=CC1OC(C)=O (stereo not given) | nt | nt | nt | -3%[13.5 µM] | nt
CC1(C)CC(=O)C(C=Nc2cc(C(=O)c3ccccc3)ccc2N)=C(O)C1 | -1% | 0% | nt | 11µM* | ?
CC(C)OC(=O)c1cccc(C(=O)Oc2ccccc2)n1 | 7% | -6%[38.3 µM] | -18% | 9% | -2%
Cc1csc(NC(=O)c2nc(-c3ccccc3)n(-c3ccccc3)n2)n1 | -2% | 8%[38.3 µM] | -8% | 14µM* | ?
COc1cc(OC)cc(-c2nnc(SCC(=O)N3CCOCC3)o2)c1 | -5% | -1%[38.3 µM] | 0% | ? | 1%
COc1ccccc1C1C2=C(N=c3s/c(=C/c4cccc(OCC(=O)O)c4)c(=O)n31)c1ccccc1CC2 (stereo not given) | 1% | 14% | 28µM* | ? | ?
Cc1cc(/C=C2\SC(=S)N(Cc3ccco3)C2=O)c(C)n1-c1ccccc1 | -6% | 6% | ? | 0.089µM* | ?
COc1ccc(-c2nc3c(c4c2C[C@H](c2ccccc2)OC4)CN(C(=O)c2cc(I)ccc2F)CC3)c(C)c1 | -6%[7.66 µM] | 3% | -2% | 1.1µM* | ?
Cc1ccc(SCC(=O)N(Cc2nc(-c3ccccc3)no2)C(C)C)cc1 | -2% | 31%[38.3 µM] | 5% | 25µM* | -21%
COC(=O)c1cc(=O)nc2sc3ccccc3n12 | -3% | 0%[38.3 µM] | -6% | ? | 0%
Cc1ccc(NC(=O)CN2C(=O)N/C(=C/c3ccc(C)s3)C2=O)cc1 | 1% | -12% | -16% | 1% | -10%
CCN(C(=O)/C=C/c1ccc2c(c1)OCO2)c1ccccc1 | -5% | 2% | 28µM* | -15% | 1%
O=C(/C=C\c1ccc(O)c(O)c1)O[C@@H](Cc1ccc(O)c(O)c1)C(=O)O | 4% | 20% | 28µM* | -1% | nt
CCCn1c(N)c(C(=O)COc2ccc(Br)cc2F)c(=O)n(C)c1=O | 0% | 6% | nt | -12% | nt
N#CC1=C(N)NC(SCc2ccc(F)cc2)=C(C#N)C12CCCCC2 | -2% | 11%[38.3 µM] | -10% | ? | -5%
COc1cccc(NC(=O)Cc2nc(-c3ccccc3)sc2-c2ccc(C)cc2)c1 | -2% | 7% | ? | 25µM* | ?
CCOc1ccc(NC(=S)NNC(=O)c2cc(Br)ccc2Cl)cc1 | 0% | 2% | nt | 13µM* | nt
Cc1nnc(SCC(=O)NCc2ccco2)n1-c1ccc(F)cc1 | 1% | 1% | -8% | 25µM* | -5%
Cc1ccc(S(=O)(=O)N/N=C/c2cc([N+](=O)[O-])ccc2O)cc1[N+](=O)[O-] | -1% | -6% | nt | 13µM* | ?
O=C(CSc1ncnc2c1cnn2Cc1ccccc1)Nc1ccc2c(c1)OCCO2 | 1% | 17%[38.3 µM] | 0% | 13µM* | -19%
COc1cc(/C=C2\C(=O)N(CCC#N)N=C2C)ccc1OCC(=O)Nc1ccccc1 | -3% | -1% | 10µM* | 13µM* | -3%
CC(C)Cn1c(N)c(C(=O)COC(=O)c2c(F)cccc2F)c(=O)n(C)c1=O | 5% | 26% | nt | 11µM* | ?
O=C(CN(Cc1ccccc1Cl)C(=O)c1ccc(CN2CCOCC2)o1)NCc1ccccc1 | 2% | 3%[38.3 µM] | -11% | 13µM* | -3%
CCc1nnc(NC(=O)CSc2nc3c(c(=O)n2C)SC(C)C3)s1 (stereo not given) | 0% | 3% | -3% | 15% | ?
NNC(=O)c1sc2cc(C(F)(F)F)cnc2c1-c1cccs1 | nt | 4% | nt | 0.2µM* | nt
SMILES | KinaseGlo FLuc | IMPase Li inh | HPGD block | ALDH1A1 inh | LMNA splice mod
Cc1ccc2c(c1)N(CC(=O)OCC(=O)NCc1ccccc1)C(=O)CO2 | 0% | -2% | nt | 5% | -1%[46 µM]
COc1ccc(CCNC(=O)CCCN2C(=O)c3ccccc3C2=O)cc1 | -2% | -8% | nt | 14µM* | nt
Cc1ccc(C)n1-c1ccc(C(=O)Nc2ccccc2F)cc1 | -6% | 1% | nt | ? | nt
O=C(Cc1sc(-c2ccccc2)nc1-c1ccccc1)Nc1ccccc1 | -5% | 34%[38.3 µM] | -18% | 0% | -8%
COCCCNC(=O)Cn1c(=O)nc(-c2ccccc2)c2ccccc21 | nt | nt | nt | nt | 0%[46 µM]
O=C(Nc1ccccc1C(=O)O)c1ccc(NC(=O)c2ccc(Br)o2)cc1 | 2% | 11%[38.3 µM] | 18µM* | ? | 16%
CC1CCc2c(sc3nc(CN4CCOCC4)nc(NS(=O)(=O)c4cccc([N+](=O)[O-])c4)c23)C1 (stereo not given) | 0% | 13%[38.3 µM] | -11% | 4.5µM* | -8%
CCOC(=O)C1=C([Si](C)(C)C)c2ccccc2N(S(=O)(=O)C(F)(F)F)C1C(=O)OCC (stereo not given) | -1%[39.9 µM] | 31% | -26% | ? | nt
O=C(CSc1nnc(-c2ccc(O)cc2)n1Cc1ccco1)c1cccs1 | -3% | 32%[38.3 µM] | ? | 14µM* | -8%
CS(=O)(=O)c1nc(S(=O)(=O)c2ccc(Cl)cc2)c(NCc2ccccn2)s1 | nt | -2% | nt | -6% | nt
O=C(CSc1cccc[n+]1[O-])N1CCc2ccccc21 | nt | nt | nt | -2% | ?
Cc1ccc(NS(=O)(=O)c2cc(NC(=O)C(C)Oc3ccccc3)ccc2C)c(C)c1 (stereo not given) | -1% | 10% | -15% | 13% | ?
C[C@@H](Oc1ccc(Oc2cnc3ccc(Cl)cc3n2)cc1)C(=O)O | 2% | 13% | 18µM* | ? | ?
CCOC(=O)C1(CCCc2ccccc2)CCN(C(=O)c2cc(C)nc(C)n2)CC1 | -1% | 5% | nt | ? | ?
COc1ccccc1N(C(=O)c1ccncc1)c1nc(-c2ccc([N+](=O)[O-])cc2)cs1 | 1% | 11% | -16% | 11µM* | ?
Fc1ccc(CSc2nc3ncc(Br)cc3[nH]2)cc1 | -3% | 14µM* | 0.63µM* | 7% | 1%
COc1ccc(N(Cc2cc3ccc(C)cc3[nH]c2=O)C(=O)c2ccco2)cc1 | -4% | 5%[38.3 µM] | -2% | ? | ?
CC(C)N(Cc1cc2ccccc2[nH]c1=O)C(=O)c1ccco1 | 0% | -8% | nt | 18µM* | nt
COc1cc(/C=C(\C#N)C(=O)c2c(C)[nH]c3ccccc23)cc(OC)c1OC | nt | nt | nt | 8.9µM* | -11%
CCCOc1ccc(/C(O)=C2/C(=O)C(=O)N(CCCOC)C2c2cccnc2)cc1 (stereo not given) | 0% | 10µM* | -17% | 7% | -2%
CN(C)c1ccc(CC(=O)c2nc3ccccc3s2)cc1 | -2% | 14% | -8% | 7.1µM* | 2%
Cc1nonc1CN(C)C(=O)CC1C(=O)NCCN1Cc1ccccc1C(F)(F)F (stereo not given) | -1% | 5% | nt | 1% | nt
N/C(Cc1cccc2ccccc12)=N\OC(=O)c1ccc(Br)o1 | -3% | 11% | nt | 10µM* | nt
COc1ccc(C(=S)NC2CCCCC2)cc1 | nt | nt | nt | -6% | ?
